Rows were chosen to be rich in hits. Some 6% of all compounds tested hit in one or more screens of this group.
Tau fluor cs – counter-screen for tau fibril formation inhibitors; tau K18 P301L Alexa594 fluorescence, heparin fibrillization; Potency, µM (doses to about 57.7 µM), for inactives: at the highest dose activity change, negative = decrease; hit rate 0.93% among 280,000; AID 1463; note: nearly all actives have a fitted effect of over 55% in size
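Human tau K18 P301L (15 uM unlabeled, 0.24 uM Alexa 594-labeled) in 100 mM sodium acetate pH 7 with 20 uM heparin, 6 hr at 37 C. ThT 30 uM added, 1 hr ambient; Alexa 594 FP and total fluorescence read at 555/632 nm.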
VDR inh – blocks the human vitamin D receptor; AID 504847; VDR-SRC2-3 peptide fluorescence polarization, 2 h; hit rate 0.93% among 400,000; Potency, µM, for inactives: max response, negative = inhibition, hits mostly inhibitors
Target sequence (P11473 whole entry, looked up): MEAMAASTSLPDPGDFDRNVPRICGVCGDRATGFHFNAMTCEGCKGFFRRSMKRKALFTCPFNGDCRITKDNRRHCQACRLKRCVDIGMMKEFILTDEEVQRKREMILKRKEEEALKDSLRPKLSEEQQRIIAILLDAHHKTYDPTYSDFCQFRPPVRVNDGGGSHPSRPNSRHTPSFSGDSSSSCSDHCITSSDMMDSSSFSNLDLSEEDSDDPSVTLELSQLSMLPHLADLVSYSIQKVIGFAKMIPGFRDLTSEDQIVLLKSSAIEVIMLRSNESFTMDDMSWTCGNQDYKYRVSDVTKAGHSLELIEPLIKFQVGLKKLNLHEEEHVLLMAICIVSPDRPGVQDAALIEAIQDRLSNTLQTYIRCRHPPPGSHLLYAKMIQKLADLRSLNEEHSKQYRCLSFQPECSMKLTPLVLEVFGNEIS
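Reagent solutions, kept cold and dark, are dispensed first; compounds are then pinned in at 23 nl, plates briefly spun, and incubated 2 h at ambient temperature. Inhibition of VDR–SRC2-3 peptide binding is read by fluorescence polarization.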
PLK1 PBD inh – blocks phosphopeptide binding to human PLK1 polo-box domain; hit rate 2.8% among 360,000; P53350; Plk1 PBD binding of FITC phosphopeptide, fluorescence polarization; Potency, µM, for inactives: max response, negative = inhibition, hits mostly inhibitors; note: series mostly up to about 57 µM; nearly all actives have a fitted effect of over 65% in size
Sfp PPTase inh – inhibitors of Bacillus subtilis Sfp phosphopantetheinyl transferase; Q9F4F7; Biochemical Sfp PPTase activity, qHTS; Potency, µM, without a hit: largest response in the series, negative = inhibition, hits mostly inhibitors; hit rate 3.5% among 310,000; AID 1490;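 note: the enzyme is Sfp with the accession as filed and its product quenches rhodamine fluorescence; 0% = enzyme reaction without inhibitor and -100% = no enzyme wells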
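With Hepes-Na pH 7.6 buffer containing 10 mM MgCl2, Sfp (15 nM) modified BHQ-2-YbbR (12.5 uM) using rhodamine-CoA (5 uM). Two reads 30 minutes apart at 525/598 nm yielded each well's rate.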
Tau fibril ThT – blocks human tau fibril formation measured by thioflavin T | recombinant tau K18 P301L (four-repeat tau fragment), heparin-induced fibrillization, ThT fluorescence | Potency, µM (series often up to 57.4 µM), without a hit: at the highest dose activity, negative = inhibition, hits mostly inhibitors | hit rate 2.1% among 270,000; note: nearly all actives have a fitted effect of over 55% in size
Target sequence (P10636 561-689 P618L limits assumed): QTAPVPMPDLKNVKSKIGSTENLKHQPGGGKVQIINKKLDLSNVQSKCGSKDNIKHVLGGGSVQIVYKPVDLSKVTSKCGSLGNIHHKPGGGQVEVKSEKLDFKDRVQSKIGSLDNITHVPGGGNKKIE
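Recombinant human tau K18 fragment […] carrying P301L, 15 uM unlabeled plus 0.24 uM Alexa 594-labeled, was fibrillized with 20 uM heparin in 100 mM sodium acetate pH 7 for 6 hr at 37 C; 30 uM ThT fluorescence read after 1 hr.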
Tau fibril FP – inhibitors of human tau fibril formation; P10636; K18 P301L tau heparin fibrillization, Alexa594 FP, 6 h; Potency, µM (highest dose often 57.7 µM), inactives show top-dose activity, negative = inhibition, most hits filed as inhibitors; hit rate 0.39% among 280,000; note: nearly all actives have a fitted effect of over 55% in size
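Read-out: fluorescence polarization of Alexa 594-labeled tau (0.24 uM), 555 nm excitation, 632 nm emission. Mixtures held 15 uM unlabeled K18 P301L, compound and 20 uM heparin, pH 7 acetate buffer, incubated 6 hr at 37 C.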
* hit, by the source's call; ? = inconclusive; . = not tested or not shown; [ ] = remark or other dose. Calls come from the whole dose curve; as a rule, active = well fitted curve in the direction sought with a large enough effect; inconclusive = small, poorly fitted or top-dose-only effect, or another doubt; inactive = no such curve, though single readings can be large; an effect the other way counts as inactive or inconclusive. Unless noted, % is set by controls: 0 for no effect and ±100 for the full control effect; potency is the fitted concentration of half-maximal effect.

SMILES	Tau fluor cs	VDR inh	PLK1 PBD inh	Sfp PPTase inh	Tau fibril ThT	Tau fibril FP
COc1cccc(-c2cc(C(=O)Nc3nc4ccccc4s3)c3ccccc3n2)c1	-24%	14%	?	40µM*	-15%	?
CC(=O)NC(c1ccc([N+](=O)[O-])cc1)c1c(O)ccc2ccccc12 (stereo not given)	-9%	-13%	-12%	6%	-12%	1%
O=C(Nc1cc(S(=O)(=O)N2CCOCC2)ccc1N1CCOCC1)c1cccc(Cl)c1	.	.	-2%	.	.	.
O=C(O)c1ccc(-c2ccc(/C=C3\NC(=O)N(Cc4ccc(Cl)cc4)C3=O)o2)cc1	-15%	-9%	?	-18%	?	12%
CCc1cc(=O)oc2c3c(c(Cl)cc12)OCN(Cc1cccc(OC)c1)C3	-24%	-4%	.	.	-16%	-4%
CCCOc1ccc(C2=CSC3=NCCN23)cc1[N+](=O)[O-]	.	?	30µM*	1%	.	.
COC(=O)c1cccc(-n2sc3ccccc3c2=O)c1	.	?	2.7µM*	.	.	.
NC(=O)CSc1ncc(-c2ccc([N+](=O)[O-])cc2)[nH]1	-16%	-15%	0%	8%	?	-5%
COc1cc(-c2nc(Cn3nnc(C(=O)Nc4cccc(Cl)c4)c3C)c(C)o2)cc(OC)c1OC	-28%	-15%	.	.	?	-5%
COc1ccc(C2/C(=C(\O)c3ccc4c(c3)OCCO4)C(=O)C(=O)N2c2nc(C)c(C(C)=O)s2)cc1 (stereo not given)	.	-12%	-24%	45µM*	.	.
S=C(NCC1CCCO1)c1ccc(Br)cc1 (stereo not given)	.	?	12µM*	20µM*	.	.
COc1ccc(CN2CCN(Cc3ccc(C(F)(F)F)cc3)CC2)c(OC)c1	.	-2%	0%	71µM*	.	.
O=[N+]([O-])c1ccc(CSc2ncnc3c2ncn3[C@@H]2O[C@H](CO)[C@H](O)[C@H]2O)cc1	-6%	.	.	.	-13%	-6%
CC(=O)c1c(C)n(-c2ccc(C)cc2C)c2ccc(O)cc12	.	17%	-6%	3%	.	.
CCOc1ccc(NC(=O)CN2C(=O)C3CCCN3C2=O)cc1 (stereo not given)	13%	-29%	24µM*	24%	8%	0%
CCC(=O)Nc1cccc(C(=O)/C=C/c2cccs2)c1	-14%	-25%	-6%	1%	?	0%
O=C1OC(c2ccc(F)cc2)=C/C1=C\c1ccc([N+](=O)[O-])o1	?	.	.	?	16µM*	?
COc1ccc(C(=O)CSc2nnc(-c3cc4ccccc4cc3O)n2Cc2ccco2)cc1	?	-10%	-11%	13%	-6%	-9%
N/C(=N\OS(=O)(=O)c1ccc2ccccc2c1)c1ccccn1	2%	7%	-21%	63µM*	-2%	2%
COc1ccc(S(=O)(=O)N2CCC(C(=O)N[C@H](C(=O)N3CCCC3)C(C)C)CC2)cc1	.	-14%	27µM*	10%	.	.
O=C(/C=C/[C@H]1O[C@@H](n2ccc(=O)[nH]c2=O)[C@H](O)[C@@H]1O)N[C@@H](Cc1ccccc1)C(=O)O	.	.	8%	.	.	.
CC1CCC2(CC1)NC(=O)N(CC(=O)NC1CCCCC1C)C2=O (stereo not given)	.	-6%	-15%	.	.	.
COc1ccccc1CCNC(=O)c1c(N)[nH]c(C(=O)c2ccccc2)c1-c1ccc(Br)cc1	.	.	1%	.	.	.
N#Cc1c(-c2ccco2)nc(SCc2ccc(F)cc2)[nH]c1=O	2%	-10%	24µM*	10%	6%	14%
CC(C)c1ccc(/C=N/N2CCN(c3ccccn3)CC2)cc1	?	-3%	0%	16%	13µM*	-6%
SMILES	Tau fluor cs	VDR inh	PLK1 PBD inh	Sfp PPTase inh	Tau fibril ThT	Tau fibril FP
CCC(C)(C)c1ccc(OCCCC[n+]2ccccc2)c(C(C)(C)CC)c1	-6%	-15%	-12%	50µM*	?	-6%
CCc1ccc(S(=O)(=O)N2CCN(c3ccc(Cl)c(Cl)c3)CC2)cc1	-25%	0%	.	.	-10%	-6%
O=C(Nc1cc(Cl)cc(Cl)c1)C(c1ccccc1)N1CCCCC1 (stereo not given)	-11%	11%	-1%	1%	-8%	-2%
CC[C@H](C)[C@H](NC(=O)[C@H](C)NC(=O)[C@H](CC(=O)O)NC(=O)[C@H](CO)NC(=O)[C@@H](N)Cc1cnc[nH]1)C(=O)N[C@@H](Cc1ccccc1)C(=O)N[C@H](C(=O)N[C@@H](CCC(N)=O)C(=O)N[C@@H](CCC(N)=O)C(=O)N[C@@H](Cc1ccc(O)cc1)C(=O)N[C@@H](CO)C(=O)N[C@@H](CCCCN)C(=O)N[C@@H](CC(C)C)C(=O)N[C@@H](CC(C)C)C(=O)N[C@@H](C)C(=O)N[C@@H](CCCCN)C(=O)N[C@@H](CC(C)C)C(=O)N[C@@H](C)C(=O)N[C@@H](CC(C)C)C(=O)N[C@@H](CCC(N)=O)C(=O)N[C@@H](CCCCN)C(=O)N[C@@H](Cc1ccc(O)cc1)C(=O)N[C@@H](CC(C)C)C(=O)N[C@@H](C)C(=O)N[C@@H](CO)C(=O)N[C@H](C(=O)N[C@@H](CC(C)C)C(=O)NCC(=O)N[C@@H](CO)C(=O)N[C@@H](CCCNC(=N)N)C(=O)N[C@H](C(=O)N[C@@H](CO)C(=O)N1CCC[C@H]1C(=O)N1CCC[C@H]1C(=O)N1CCC[C@H]1C(N)=O)[C@@H](C)O)[C@@H](C)CC)[C@@H](C)O	.	41%	.	22%	.	.
Clc1ccc(CSc2nc(NCCc3ccccc3)c3ccccc3n2)cc1	-11%	1%	.	.	-10%	-3%
N#CCSc1n[nH]c2nc3c(c(=O)n12)C1(CCCCC1)Cc1ccccc1-3	?	-12%	?	50µM*	.	14%
CCC(=O)N(CCC(c1ccccc1)c1ccco1)Cc1cccs1 (stereo not given)	-14%	?	-22%	50µM*	?	-4%
Cc1ccc(C(=O)NCCN2C3=NC[C@H](Cc4ccc(O)cc4)N3C[C@H]2Cc2ccc(O)cc2)cc1Br	?	-13%	3%	-25%	?	2%
O=C(NCC(c1ccc2c(c1)OCO2)N1CCOCC1)C(=O)Nc1ccc(Cl)cc1 (stereo not given)	-16%	-9%	.	.	?	-6%
Cc1nn(-c2ccccc2)c(Cl)c1/C=C1\SC(=S)NC1=O	-20%	-21%	?	?	?	2%
Cc1ccc(-c2cn3c(n2)sc2cc(C(=O)NC4CCCCCC4)ccc23)c(C)c1	?	14%	.	.	-8%	6%
Cn1nc(-c2ccc(OCC(=O)Nc3cccc(C(F)(F)F)c3)cc2)c2ccccc2c1=O	-21%	-7%	.	.	0%	?
Cc1cccn2c(=O)c3cc(C(=O)NCCc4ccccc4)c(=N)n(CCCn4ccnc4)c3nc12	11µM*[quencher]	11%	-1%	9%	11µM*	25µM*
O=C1C2ON(c3ccc(Cl)cc3)C(c3ccco3)C2C(=O)N1c1ccccc1 (stereo not given)	-6%	?	-9%	32µM*	0%	-3%
CC(C)(C)OC(=O)N/N=C/c1cccn1-c1ccc([N+](=O)[O-])cc1	-21%	-4%	-4%	10%	-16%	5%
CC1=NOC(=O)/C1=C/c1ccc(O)c(Br)c1	.	?	?	-29%	.	.
O=[N+]([O-])c1ccccc1CN1CCN(Cc2ccccn2)CC1	-5%	10%	17µM*	50µM*	-7%	8%
O=C(/C=C/c1ccc(Cl)c(Cl)c1)n1cccn1	-11%	-20%	-14%	14%	14µM*	?
CN1C(=O)c2ccc(NC(=S)NC(=O)C(C)(C)C)cc2C1=O	-8%	0%	-12%	35µM*	-6%	4%
O=C1c2ccccc2-c2onc3c(N4CCN(C5CCCCC5)CC4)cc(NCCO)c1c23	?	-14%	.	.	7.1µM*	-11%
Cc1cc(O)c(Sc2ncn[nH]2)cc1NS(=O)(=O)c1ccc(Cl)cc1	.	-2%	1%	.	.	.
CCOC(=O)C1=C(C)Nc2nc(=S)[nH]n2C1c1ccc(Cl)cc1 (stereo not given)	-11%	79µM*	24µM*	7.9µM*	?	-7%
CCC1(c2ccccc2)NC(=O)N(CC(=O)Nc2ccc(OC)nc2)C1=O (stereo not given)	.	3%	13µM*	7%	.	.
COc1cccc(N2CCN(C(=O)C3CCN(C(=O)Nc4ccccc4)CC3)CC2)c1	.	.	0%	.	.	.
COC(=O)c1sc(=S)n(-c2ccccc2OC)c1N	-16%	0%	-2%	12%	-15%	1%
